Measurements: PubChem BioAssay (Tox21)
Where “and” joins values, the source holds several entries; their conditions need not be identical. Identical values can stand only once. Records with an inconclusive call do not appear. Calls of active or inactive are those of the source. Unless noted, the call rests on the fitted dose curve; in most records, active means well fitted curve in the direction sought with a large enough effect in the repeat runs; inconclusive means weak or mixed curves; inactive means no such curve, though single readings can be large; an effect the other way counts as inactive or inconclusive.

How the values were obtained:
[1] = qHTS assay for small molecules that induce genotoxicity in human embryonic kidney cells expressing luciferase-tagged ATAD5 (AID 651632); further: nearly all actives have a fitted effect of over 15% in size
Summary of the method: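 ATAD5-luc HEK293T, 2,000 cells/well; cpd or DMSO pin-transferred; 16 hr, 37C/5% CO2; Amplite 30 min RT; luminescence.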

[2] = qHTS assay for small molecules that induce genotoxicity in human embryonic kidney cells expressing luciferase-tagged ATAD5 - cell viability (AID 651634; calls by dose curve; further: nearly all actives have a fitted effect of over 25% in size)
Summary of the method: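 Fluorescence from CellTiter-Fluor, reporting protease activity within live cells, served as the viability read-out. HEK293T cells carrying luciferase-tagged ATAD5 had been treated with compound for 15.5 hr at 37C.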

[3] = qHTS assay for small molecule disruptors of the mitochondrial membrane potential - cell viability (AID 720634; calls by dose curve;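 further: human HepG2 liver cancer cells; series mostly up to about 83 µM; nearly all actives have a fitted effect of over 20% in size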)
Summary of the method: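 Cells: HepG2, 2,000/well, attached overnight. Compound 1 hr, 37 C/5% CO2. +m-MPI dye, +CellTiter-Glo 30 min RT. Readout: luminescence (ATP).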

[4] = qHTS assay for small molecule disruptors of the mitochondrial membrane potential (AID 720635); further: potency means the concentration at half of the fitted maximal effect
Summary of the method: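 Mitochondrial membrane potential tracked with Mito-MPS dye, red aggregates (ex 540/em 590 nm) against green monomers (ex 490/em 535 nm). Compound treatment 1 hr at 37C, dye 30 min in HepG2.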

[5] = qHTS assay to test for compound auto fluorescence at 590 nm (red) in HepG2 cells (AID 720674)
Summary of the method: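 1 hr compound incubation on HepG2 cells, 37 C, 5% CO2; plate read ex 540 nm / em 590 nm; intensities reported as Rose Bengal sodium equivalents.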

[6] = qHTS assay to test for compound auto fluorescence at 535 nm (green) in HepG2 cells (AID 720675)
[7] = qHTS assay to test for compound auto fluorescence at 460 nm (blue) in HEK293 cells (AID 720678)
Summary of the method: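 Measured: blue fluorescence (Ex 405/Em 460 nm) of compound-treated HEK293 cells, incubated overnight at 37C with 5% CO2 and scaled to triamterene equivalents.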

[8] = qHTS assay to test for compound auto fluorescence at 590 nm (red) in HEK293 cells (AID 720679)
Summary of the method: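 Using HEK293 cells at 2,000 per well, the screen added 23 nL of each compound after cell attachment and incubated overnight (37C, 5% CO2). The plate reader then captured red-label fluorescence, Ex/Em 540/590nm.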

[9] = qHTS assay to test for compound auto fluorescence at 535 nm (green) in HEK293 cells (AID 720680)
[10] = qHTS assay to test for compound auto fluorescence at 460 nm (blue) in HEK293 cell free culture (AID 720681)
Summary of the method: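 Blue fluorescence (Ex 405/Em 460 nm, triamterene-equivalent) was read immediately after pin transfer of compound or DMSO into medium (DMEM, 10% FBS) without cells.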

[11] = qHTS assay to test for compound auto fluorescence at 535 nm (green) in HEK293 cell free culture (AID 720682)
Summary of the method: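 Each library compound, or DMSO control, is added by pintool to medium alone, comprising DMEM and 10% FBS. Emission at 535 nm following 485 nm excitation is quantified against fluorescein.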

[12] = qHTS assay to test for compound auto fluorescence at 590 nm (red) in HEK293 cell free culture (AID 720683)
Summary of the method: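 Red-channel autofluorescence of compounds in culture medium (DMEM, 10% FBS), no cells, measured at 540/590 nm. Rose Bengal sodium is the reference fluorophore for equivalence.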

[13] = qHTS assay to test for compound auto fluorescence at 590 nm (red) in HepG2 cell free culture (AID 720684)
Summary of the method: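 Plate contents were MEM with 10% FBS plus test compound or DMSO, no cells. Fluorescence was recorded with 540 nm excitation and 590 nm emission.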

[14] = qHTS assay to test for compound auto fluorescence at 460 nm (blue) in HepG2 cell free culture (AID 720685)
Summary of the method: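 Compound (23 nL) or DMSO pinned into cell-free MEM with 10% FBS; blue fluorescence read at 405/460 nm excitation/emission, expressed as auto-fluorescence equivalency to triamterene.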

[15] = qHTS assay to test for compound auto fluorescence at 535 nm (green) in HepG2 cell free culture (AID 720686)
[16] = target: Glucocorticoid receptor (Homo sapiens) (UniProt P04150); experiment: qHTS assay to identify small molecule agonists of the glucocorticoid receptor (GR) signaling pathway (AID 720691; active means well fitted activation curve with a large enough effect in the signal ratio in the repeat runs, not every such curve was filed as active; the % refers to the signal ratio)
Chain of Glucocorticoid receptor (Homo sapiens) (P04150 whole entry, looked up): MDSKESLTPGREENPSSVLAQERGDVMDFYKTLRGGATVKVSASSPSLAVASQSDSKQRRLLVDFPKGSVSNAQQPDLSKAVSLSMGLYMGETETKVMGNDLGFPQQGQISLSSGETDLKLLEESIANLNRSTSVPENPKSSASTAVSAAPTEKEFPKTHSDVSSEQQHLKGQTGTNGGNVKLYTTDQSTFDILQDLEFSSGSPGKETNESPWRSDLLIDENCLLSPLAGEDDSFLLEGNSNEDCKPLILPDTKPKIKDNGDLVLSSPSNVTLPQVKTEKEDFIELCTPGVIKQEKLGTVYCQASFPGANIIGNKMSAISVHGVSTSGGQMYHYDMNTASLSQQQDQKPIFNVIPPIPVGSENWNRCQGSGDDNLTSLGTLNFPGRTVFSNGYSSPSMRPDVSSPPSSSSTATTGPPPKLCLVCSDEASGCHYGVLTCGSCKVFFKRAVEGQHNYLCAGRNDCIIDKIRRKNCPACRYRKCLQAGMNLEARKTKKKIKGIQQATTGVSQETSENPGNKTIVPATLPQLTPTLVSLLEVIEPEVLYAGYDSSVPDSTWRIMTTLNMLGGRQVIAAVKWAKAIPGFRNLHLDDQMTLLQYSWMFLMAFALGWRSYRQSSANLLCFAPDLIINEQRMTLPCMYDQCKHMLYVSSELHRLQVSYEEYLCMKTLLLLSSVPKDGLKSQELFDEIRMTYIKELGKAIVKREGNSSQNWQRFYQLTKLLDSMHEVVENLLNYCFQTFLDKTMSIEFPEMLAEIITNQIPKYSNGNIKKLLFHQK
Summary of the method: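 Fluorescence intensity from LiveBLAzer B/G FRET substrate (2 h, room temperature) reports beta-lactamase expression driven by the glucocorticoid response element in GR-bla HeLa cells after 18 h compound exposure at 37 C.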

[17] = qHTS assay for small molecule agonists of the p53 signaling pathway - cell viability (AID 651633; calls by dose curve;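 further: p53RE-bla HCT reporter cells with a stable beta-lactamase p53 reporter; series mostly up to about 83 µM; nearly all actives have a fitted effect of over 30% in size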)
Summary of the method: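 Viability counter-read: CellTiter-Glo luminescence (30 min, room temperature) in the same p53RE-bla plates. These plates had been exposed to compounds for 16 h at 37 C.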

[18] = qHTS assay to test for compound auto fluorescence at 460 nm (blue) in HepG2 cells (AID 720687)
Summary of the method: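 Blue-channel autofluorescence (Ex/Em 405/460 nm, triamterene-equivalent) was measured after 1 hr compound exposure at 37 C, 5% CO2. Cells were HepG2, plated overnight at 37 C in MEM plus 10% FBS.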

[19] = qHTS assay for small molecule agonists of the p53 signaling pathway (AID 651631; calls by dose curve; further: nearly all actives have a fitted effect of over 15% in size)
Summary of the method: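 Beta-lactamase reporter activity under p53 response elements was quantified in HCT-116 cells by FRET fluorescence, following 16 h incubation with test compounds at 37 °C and 2 h substrate development at room temperature.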

[20] = target: Glucocorticoid receptor (Homo sapiens) (UniProt P04150); experiment: qHTS assay to identify small molecule antagonists of the glucocorticoid receptor (GR) signaling pathway (AID 720692; active means well fitted inhibition curve with a large enough effect in the signal ratio in the repeat runs, not every such curve was filed as active; the % refers to the signal ratio)
Summary of the method: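 HeLa GR-bla cells; cmpd + dex 5 nM final, 18 h 37 C; LiveBLAzer B/G FRET substrate 2 h RT; fluorescence intensity read. Antagonist mode, qHTS.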
On the % scale 0 is the no-effect control and ±100 the full control effect.

Nc1cccc(N)n1
active: Potency [4] 14.8 µM and 48.6 µM
inactive: Potency [1] | Potency [2] | Potency [3] | outcome [5] | outcome [6] | Potency [7] | outcome [8] | outcome [9] | Potency [10] | outcome [11] | outcome [12] | outcome [13] | Potency [14] | outcome [15] | outcome [16]

OCC(CO)(CO)CO
inactive: Potency [1] | Potency [17] | Potency [2] | Potency [3] | Potency [4] | outcome [5] | outcome [6] | Potency [7] | outcome [8] | outcome [9] | Potency [10] | outcome [11] | outcome [12] | outcome [13] | Potency [14] | outcome [15] | Potency [18]

CC(=O)OC/C=C(\C)CCC=C(C)C
inactive: Potency [19] | Potency [1] | Potency [17] | Potency [2] | Potency [3] | outcome [5] | outcome [6] | Potency [7] | outcome [8] | outcome [9] | Potency [10] | outcome [11] | outcome [12] | outcome [13] | Potency [14] | outcome [15] | Potency [18] | outcome [16] | Potency [20]

OCC(O)CS (stereo not given)
inactive: Potency [19] | Potency [1] | Potency [17] | Potency [2] | Potency [3] | outcome [5] | outcome [6] | Potency [7] | outcome [8] | outcome [9] | Potency [10] | outcome [11] | outcome [12] | outcome [13] | Potency [14] | outcome [15] | Potency [18] | outcome [16] | Potency [20]

Cc1cccc(C)c1[N+](=O)[O-]
inactive: Potency [17] | Potency [2] | Potency [3] | Potency [4] | outcome [5] | outcome [6] | Potency [7] | outcome [8] | outcome [9] | Potency [10] | outcome [11] | outcome [12] | outcome [13] | Potency [14] | outcome [15] | Potency [18] | outcome [16]

CC(COCC(C)OC(=O)c1ccccc1)OC(=O)c1ccccc1 (stereo not given)
inactive: Potency [1] | Potency [17] | Potency [2] | Potency [3] | Potency [4] | outcome [5] | outcome [6] | Potency [7] | outcome [8] | outcome [9] | Potency [10] | outcome [11] | outcome [12] | outcome [13] | Potency [14] | outcome [15] | Potency [18] | outcome [16] | Potency [20]

O=C1CCCCCCCCCCC1
inactive: Potency [1] | Potency [17] | Potency [2] | Potency [3] | Potency [4] | outcome [5] | outcome [6] | Potency [7] | outcome [8] | outcome [9] | Potency [10] | outcome [11] | outcome [12] | outcome [13] | Potency [14] | outcome [15] | Potency [18] | outcome [16] | Potency [20]

CC1=CC(=O)CC(C)(C)C1
inactive: Potency [19] | Potency [17] | Potency [2] | Potency [3] | Potency [4] | outcome [5] | outcome [6] | Potency [7] | outcome [8] | outcome [9] | Potency [10] | outcome [11] | outcome [12] | outcome [13] | Potency [14] | outcome [15] | Potency [18] | outcome [16] | Potency [20]

C=CC(=O)NCOCCCC
inactive: Potency [1] | Potency [17] | Potency [2] | Potency [3] | Potency [4] | outcome [5] | outcome [6] | Potency [7] | outcome [8] | outcome [9] | Potency [10] | outcome [11] | outcome [12] | outcome [13] | Potency [14] | outcome [15] | Potency [18] | outcome [16] | Potency [20]

O=C1O[C@H]([C@H](O)CO)C(O)=C1O
inactive: Potency [19] | Potency [1] | Potency [2] | Potency [3] | Potency [4] | outcome [5] | outcome [6] | Potency [7] | outcome [8] | outcome [9] | Potency [10] | outcome [11] | outcome [12] | outcome [13] | Potency [14] | outcome [15] | Potency [18] | outcome [16] | Potency [20]

OCCOCCOCCOCCOCCO
inactive: Potency [19] | Potency [17] | Potency [2] | Potency [3] | Potency [4] | outcome [5] | outcome [6] | Potency [7] | outcome [8] | outcome [9] | Potency [10] | outcome [11] | outcome [12] | outcome [13] | Potency [14] | outcome [15] | Potency [18]

Clc1cccc(Cl)c1NC1=NCCN1
inactive: Potency [19] | Potency [17] | Potency [2] | Potency [3] | Potency [4] | outcome [5] | outcome [6] | Potency [7] | outcome [8] | outcome [9] | Potency [10] | outcome [11] | outcome [12] | outcome [13] | Potency [14] | outcome [15] | Potency [18] | outcome [16] | Potency [20]

CCCCCCCCCCCC(=O)N(C)CC(=O)O
inactive: Potency [1] | activity change, negative = cytotoxicity [17] 23.9% [at 8.08 µM] | Potency [2] | Potency [3] | ratio activity, negative = MMP loss [4] 7.77% [at 8.08 µM] | outcome [5] | outcome [6] | Potency [7] | outcome [8] | outcome [9] | Potency [10] | outcome [11] | outcome [12] | outcome [13] | Potency [14] | outcome [15] | Potency [18] | outcome [16] | activity change, negative = inhibition [20] -13% [at 7.04 µM]

N#CCC(=O)O
inactive: Potency [19] | Potency [1] | Potency [17] | Potency [2] | outcome [5] | outcome [6] | Potency [7] | outcome [8] | outcome [9] | Potency [10] | outcome [11] | outcome [12] | outcome [13] | Potency [14] | outcome [15] | Potency [18] | outcome [16] | Potency [20]

NCCNCCNCCN
inactive: Potency [19] | Potency [17] | Potency [2] | Potency [3] | Potency [4] | outcome [5] | outcome [6] | Potency [7] | outcome [8] | outcome [9] | Potency [10] | outcome [11] | outcome [12] | outcome [13] | Potency [14] | outcome [15] | Potency [18] | outcome [16] | Potency [20]
